Only some compounds are listed: those with a hit (about 0.9% of all), similar ones and a draw of the others.
SRC1 TRFRET art – flags TR-FRET format artefacts in PPARgamma SRC-1 recruitment agonist screen. TR-FRET detection artefact counter-screen, emission ratio; active compounds read high. TR-FRET ratio at 8 µM. 99,000 tested, 0.34% active. AID 1051; in the data active means TR-FRET ratio above about 2300
PPARg SRC1 recr – PPARgamma-driven SRC-1 recruitment agonism | P37231 | PPARgamma-SRC-1 coactivator recruitment biochemical assay | activation, % at 8 µM | 200,000 tested, 0.41% active; in the data active means activation above about 19%
Target sequence (P37231 whole entry, looked up): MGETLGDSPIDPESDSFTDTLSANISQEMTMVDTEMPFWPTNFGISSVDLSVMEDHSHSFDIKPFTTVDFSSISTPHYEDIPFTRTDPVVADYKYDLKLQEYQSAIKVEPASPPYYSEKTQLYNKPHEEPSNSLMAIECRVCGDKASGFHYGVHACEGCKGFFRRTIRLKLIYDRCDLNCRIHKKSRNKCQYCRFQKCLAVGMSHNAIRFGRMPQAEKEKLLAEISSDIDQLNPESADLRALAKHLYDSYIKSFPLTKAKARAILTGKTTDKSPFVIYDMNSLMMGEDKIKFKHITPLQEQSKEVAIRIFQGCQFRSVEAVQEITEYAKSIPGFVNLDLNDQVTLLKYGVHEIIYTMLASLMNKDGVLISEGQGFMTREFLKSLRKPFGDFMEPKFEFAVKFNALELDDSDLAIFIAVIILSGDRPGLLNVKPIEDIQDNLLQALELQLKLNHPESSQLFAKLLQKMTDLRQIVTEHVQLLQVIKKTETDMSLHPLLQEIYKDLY
TR-FRET SRC-2 ct – flags TR-FRET format artefacts in PPARgamma SRC-2 recruitment agonist screen | 200,000 tested, 0.4% active | TR-FRET artefact counter-screen; active compounds read high | TR-FRET ratio at 8 µM | AID 1049
PPARg SRC-3 ag – PPARgamma-driven SRC-3 recruitment agonism; 200,000 tested, 0.26% active; activation, % at 8 µM; biochemical PPARgamma/SRC-3 coactivator recruitment assay; AID 731; in the data active means activation above about 23%
SRC3 TRFRET art – flags TR-FRET format artefacts in PPARgamma SRC-3 recruitment agonist screen; TR-FRET artefact counter-screen, PPARgamma/SRC-3 format; active compounds read high; 99,000 tested, 0.39% active; TR-FRET ratio at 8 µM
PPARg SRC2 recr – promotes SRC-2 coactivator recruitment by human PPARgamma; 200,000 tested, 0.34% active; activation, % at 8 µM; AID 1032; PPARgamma LBD-SRC-2 recruitment, biochemical; in the data active means activation above about 22%
A number is an active result; 0 = inactive; - = no result shown. Unless noted, no stated cut-off is given here; in the data, active means TR-FRET ratio above about 2000; inactive means the rest.

SMILES	SRC1 TRFRET art	PPARg SRC1 recr	TR-FRET SRC-2 ct	PPARg SRC-3 ag	SRC3 TRFRET art	PPARg SRC2 recr
CSc1ccc(C(=O)C2CCCN(C(=O)c3cc4cc(F)ccc4[nH]3)C2)cc1 (stereo not drawn)	2545	0	2021	0	2454	0
Cc1cc(=O)oc2c(C(=O)/C=C\c3cccs3)c(O)ccc12	0	0	0	0	0	0
CCOC(=O)c1ccc(NC(=O)CCc2nc(-c3ccc(C)cc3)no2)cc1	-	0	2077	0	-	35
CCOc1ccc(CCNC(=O)CSc2nn(-c3ccc(C)c(Cl)c3)c(=S)s2)cc1OCC	2577	30	0	0	0	0
O=S(=O)(Nc1nc2ccccc2nc1N1CCN(c2ccccc2F)CC1)c1ccc(Cl)cc1	-	0	0	0	-	0
CN1/C(=C\C(=S)NC(=O)c2ccccc2Cl)C(C)(C)c2ccccc21	0	0	0	0	0	0
CCOc1ccc(N2CSC3=C(C#N)C(c4ccco4)CC(=O)N3C2)cc1 (stereo not drawn)	-	0	0	0	-	25
CCOC(=O)c1sc2nc3c(SCC(=O)O)cc(C(=O)c4ccccc4O)cn3c(=O)c2c1C	0	0	0	0	0	0
COC(=O)/C=C/c1ccc(OC(=O)c2ccncc2)cc1	0	0	0	0	0	0
COc1cc(OC)c(-c2c3cc(O)c(=O)cc-3oc3cc(O)c(O)cc23)cc1OC	0	0	0	0	0	0
CN=C1CC(SC)=C1c1ccc(C)cc1	-	0	0	0	-	24
CCOC(=O)c1cc(C(=O)OCC)c(=O)[nH]c1N1CCCCC1	0	0	0	0	0	0
CC(C)[C@H](NC(=O)OC(C)(C)C)c1nnc(SCc2cccc(F)c2)o1	-	55	0	0	-	0
CCn1cc(SCC(=O)N2CCOCC2)c2ccccc21	-	0	0	0	-	0
CC(=O)OC(C(=O)Nc1ccccc1C)C(OC(C)=O)C(OC(C)=O)C(OC(C)=O)C(=O)Nc1ccccc1C (stereo not drawn)	-	0	0	0	-	0
CC(=O)c1cnc(-c2ccccn2)s1	0	0	0	0	0	0
Cc1ccc(CN2CCN(Cc3ccc(OC(C)C)cc3)CC2CCO)o1 (stereo not drawn)	0	0	0	0	0	0
Cc1noc(C)c1COC(=O)c1ccc(N(C)C)cc1	0	0	0	0	0	0
CCc1cccc(C)c1NC(=S)NCc1ccc2c(c1)cc(C)n2C	0	0	0	0	2094	0
CCOC(=O)C1=NN(c2cccc(Cl)c2)C2=NC(C)=C(C(=O)OC)C(c3cccs3)N12 (stereo not drawn)	-	0	0	0	-	27
CC(=O)Nc1ccc(-c2nnc(SCC(=O)c3ccc4c(c3)Cc3ccccc3-4)n2C)cc1	-	0	2129	0	-	0
CCS(=O)(=O)N1CCN(C2CCC(c3ccccc3)CC2)CC1 (stereo not drawn)	-	20.2	0	0	-	0
CCc1nc2ccc(C(=O)Nc3nnc(C)s3)cc2nc1CC	6131	478	0	0	0	0
CSc1nc(SCC(=O)NC(c2ccccc2)c2ccccc2)c2c3c(sc2n1)CN(C)CC3	-	0	2069	0	-	0
COc1ccc(C(=O)CSc2nnc(-c3ccc(S(=O)(=O)N4CCOCC4)cc3)o2)cc1	-	25	0	0	-	0
SMILES	SRC1 TRFRET art	PPARg SRC1 recr	TR-FRET SRC-2 ct	PPARg SRC-3 ag	SRC3 TRFRET art	PPARg SRC2 recr
COC(=O)c1cnn(-c2nc3c(C)cccc3s2)c1C	-	60.8	0	0	-	0
COc1ccc(N2C(=O)CCC(C(=O)c3ccccc3)=C2C)cc1	0	0	0	0	0	0
O=C(Nc1ccc([N+](=O)[O-])cc1)/C(=C/c1cccc([N+](=O)[O-])c1)NC(=O)C1CCCCC1	-	0	0	0	-	24.5
O=C(Nc1nc(-c2ccc(S(=O)(=O)N3CCCC3)cc2)cs1)c1cccs1	-	0	0	0	-	0
O=C(N/N=C/c1ccc([N+](=O)[O-])o1)C1CC1	0	0	0	0	0	0
CCOc1ccc(NC(=S)NC(C)C(c2ccccc2)N2CCN(C)CC2)cc1 (stereo not drawn)	0	0	0	0	0	0
O=C(c1cnc(-c2ccc(Cl)cc2)s1)c1ccc(Cl)cc1Cl	-	0	0	36	-	0
S=c1nc(-c2ccccc2Br)[nH][nH]1	-	0	0	0	-	0
Cc1ccc(SCCC(=O)OCC(=O)NCC2CCCCC2)cc1	0	0	0	0	0	0
CCC(C)NC(=O)Cc1c(OC)ccc2cc(Br)ccc12 (stereo not drawn)	0	0	2014	0	0	0
CN(C)S(=O)(=O)c1cccc(NC(=O)c2cc(-c3cccs3)nn2-c2cccc(Cl)c2)c1	0	0	2193	0	2416	0
Cc1cc2ccccc2n1CCNC(=O)Cc1ccccc1	-	0	0	0	-	0
CCN(CC)c1ccc(NC(=O)c2ccccc2)cc1S(=O)(=O)Nc1ccccc1OC	0	0	0	0	2080	0
C=CCN(C(=O)C1=NN(C2CCS(=O)(=O)C2)C(=O)CC1)c1nc(-c2ccc([N+](=O)[O-])cc2)cs1 (stereo not drawn)	0	0	0	0	0	0
Clc1ccc(-c2ccc(C=Nc3ccc(N4CCOCC4)cc3)o2)cc1	0	0	0	0	0	0
Cc1ccc(OCCn2cc(C(=S)N3CCCC3)c3ccccc32)cc1C	-	0	2180	0	-	0
CC1CCN(S(=O)(=O)c2ccc(C(=O)Nc3sccc3C(N)=O)cc2)CC1	-	29	0	0	-	0
CCOC(=O)C1(Cc2ccc(OC)cc2)CCN(C(=O)CN2CCCCC2=O)CC1	0	0	0	0	0	0
O=C(c1ccccc1)c1c[nH]c(C(=O)NNc2ccccc2)c1	0	0	0	0	0	0
CC1(C)Cc2c(C#N)c(SCC(=O)c3ccccc3)nc(N3CCOCC3)c2CS1	-	0	2038	0	-	0
COc1ccc(Nc2cnn(-c3nc4ccccc4s3)c(=O)c2Cl)cc1	0	0	0	0	0	0
COc1ccc(C2=NN(C(=O)CSc3cn(C)c4ccccc34)C(c3ccc(OC)cc3)C2)cc1 (stereo not drawn)	-	0	9469	0	-	0
COc1ccc(Cc2[nH]n3c(=O)c(Cl)c(C)nc3c2-c2ccccc2)cc1	0	0	0	0	0	0
Cc1sc2nc3c(SC(C)C(=O)O)cc(C(=O)c4ccccc4O)cn3c(=O)c2c1C (stereo not drawn)	0	0	0	33	0	0
O=C(Nc1cccnc1)c1sc2cccc(F)c2c1Cl	0	0	0	0	0	0
SMILES	SRC1 TRFRET art	PPARg SRC1 recr	TR-FRET SRC-2 ct	PPARg SRC-3 ag	SRC3 TRFRET art	PPARg SRC2 recr
COc1c(F)c(F)c(C(=O)Nc2c(C)cc(Br)cc2C)c(F)c1F	0	0	0	0	0	0
COc1cc(C2C(C(=O)c3ccc(C)o3)=C(O)C(=O)N2c2cc(C)on2)ccc1O (stereo not drawn)	-	0	0	0	-	0
Cc1ccc(CN2CCN(Cc3cccc(OCCO)c3)CC2CCO)o1 (stereo not drawn)	0	0	0	0	0	22
CC(C)C(Sc1nc(-c2ccccc2)cc(-c2ccccc2)c1C#N)C(=O)O (stereo not drawn)	0	0	0	0	0	0
Cc1cc(C(=O)N/N=C/c2cn[nH]c2-c2ccccc2)cs1	0	0	0	0	0	24.8
COc1ccc(C2Nc3ccccc3C(=O)N2c2ccccc2)cc1CSc1ccccn1 (stereo not drawn)	0	0	0	0	2243	0

Screening results (PubChem)
